From PubChem
CYP2C19 inh – human CYP2C19 inhibition; CYP2C19 Supersomes, luciferin-H EGE luminescence, 30 min; 96,000 tested, 21% active; AID 778; inhibition, % at 5 µM;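 active = CYP2C19 inhibition above a set limit at 5 µM in the primary screen, cut at about 50% in these data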;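 also: plate controls were negative control wells for no effect and 2.5 mM tranylcypromine positive control for full effect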
Target sequence (P33261 whole entry, looked up): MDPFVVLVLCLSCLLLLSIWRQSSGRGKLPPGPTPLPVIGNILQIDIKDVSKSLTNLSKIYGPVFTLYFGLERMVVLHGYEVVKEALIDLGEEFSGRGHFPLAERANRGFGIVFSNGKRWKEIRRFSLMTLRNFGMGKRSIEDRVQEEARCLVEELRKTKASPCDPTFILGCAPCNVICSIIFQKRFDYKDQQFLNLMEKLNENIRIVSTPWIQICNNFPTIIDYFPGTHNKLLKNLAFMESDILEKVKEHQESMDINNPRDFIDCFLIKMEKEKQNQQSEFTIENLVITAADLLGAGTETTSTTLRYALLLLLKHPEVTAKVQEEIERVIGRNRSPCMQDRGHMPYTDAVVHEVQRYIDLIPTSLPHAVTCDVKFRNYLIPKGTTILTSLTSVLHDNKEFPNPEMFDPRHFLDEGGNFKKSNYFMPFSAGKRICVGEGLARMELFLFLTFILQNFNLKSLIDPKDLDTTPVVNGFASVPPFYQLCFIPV
CYP2C9 inh – human CYP2C9 inhibition | 96,000 tested, 20% active | CYP2C9 Supersomes, luciferin-H conversion, luminescence | inhibition, % at 5 µM;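 active = blocking of liver enzyme CYP2C9 beyond about 50% at 5 µM, limit read from the data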
CYP2C19 act – activators of human cytochrome P450 2C19 | 96,000 tested, under 10 active | AID 1025 | recombinant CYP2C19, luciferin-H EGE luminescence; active compounds read high; 0 = fully inhibited enzyme, 1 = untreated enzyme | activation factor at 5 µM | P33261;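 active = activation factor of at least 2 at 5 µM in the primary screen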;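 also: 0 = wells with 2.5 mM tranylcypromine and 1 = vehicle-only wells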
CYP2C9 act – CYP2C9 (human) activation; activation factor at 5 µM; recombinant CYP2C9, luciferin-H conversion, luminescence; active compounds read high; factor 1 = untreated enzyme, 0 = blocked; 96,000 tested, 1.4% active; P11712;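 active = activation factor of 2 or more for CYP2C9 at a 5 µM dose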;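 also: 0 = sulfaphenazole-blocked wells and 1 = vehicle-only wells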
* = called active by the depositor. An excerpt weighted towards active compounds, which were near 31% of everything screened.

SMILES	CYP2C19 inh	CYP2C9 inh	CYP2C19 act	CYP2C9 act
COc1cccc(Nc2ncccc2C(=O)Nc2ccccc2)c1	22.2	25.4	0.8	0.7
CCCC(=O)Nc1cccn(Cc2ccccc2Br)c1=O	92.4*	43.4	0.1	0.6
COc1cccc(-n2c(SCC(=O)N3c4ccccc4CC3C)nnc2-c2ccco2)c1 (stereo not given)	79.6*	91.9*	0.2	0.1
CC(C)(C)C(=O)[C@@H]1[C@@H]2C(=O)N(Cc3ccccc3)C(=O)[C@@H]2[C@H]2c3ccccc3C=CN12	74.5*	75.3*	0.3	0.2
COc1ccc(C(=O)C(OC(=O)c2ccccc2)c2ccccc2)cc1 (stereo not given)	59.0*	70.5*	0.4	0.3
c1ccc2c(c1)OCC(c1nnc3sc(-c4ccc5c(c4)OCO5)nn13)O2 (stereo not given)	65.3*	83.7*	0.3	0.2
COC(=O)c1ccccc1NC(=O)CSCC(=O)Nc1ccc(F)cc1	58.6*	35.4	0.4	0.6
CCOC(=O)c1nnn(-c2nonc2N)c1COc1ccc(F)cc1	14.2	80.6*	0.9	0.2
COc1ccc(CCNC(=O)CN(c2ccc(OC)c(OC)c2)S(C)(=O)=O)cc1	38.0	79.6*	0.6	0.2
C=CCn1cnc2c(c1=O)c1nc3ccccc3nc1n2Cc1ccccc1	0.0	-9.4	1	1.1
CSc1cc(-c2ccccc2)n(Cc2c(Cl)cccc2Cl)c(=O)c1C#N	22.6	75.3*	0.8	0.2
Cc1ccccc1NC(=S)N(C)C1(c2ccccc2Cl)CCCCC1=O (stereo not given)	69.2*	16.4	0.3	0.8
CC1Cc2nc(SCC(=O)OCc3ccccc3)n(C)c(=O)c2S1 (stereo not given)	87.1*	76.6*	0.1	0.2
COCCCn1c(SCC(=O)NC2CCCCC2)nnc1-c1ccncc1	37.7	-7.0	0.6	1.1
CCOCCCNC(=O)c1c(-c2ccccc2)noc1C	14.0	-19.6	0.9	1.2
O=C(C1=C(O)C(=O)N(Cc2ccco2)C1c1ccccc1)c1cccs1 (stereo not given)	20.6	44.5	0.8	0.6
O=S1(=O)N=C2CCCCCN2C(c2ccncc2)N1 (stereo not given)	-4.0	-13.3	1	1.1
Cc1cc(S(=O)(=O)NC2CCCC2)ccc1F	25.8	11.6	0.7	0.9
Cc1cccc(NC(=O)COc2ccccc2)c1	82.7*	21.2	0.2	0.8
CCCCC(CC)CN1C(=O)/C(=C/c2ccncc2)SC1=S (stereo not given)	61.8*	69.9*	0.4	0.3
CN(C)c1cccc(C(=O)Nc2cccc(F)c2)c1	43.3	6.6	0.6	0.9
CC(=O)c1c(C)nc2nonc2c1N	-4.7	-8.6	1	1.1
CCOC(=O)c1c(NCc2ccc3c(c2)OCO3)c2ccccc2[nH]c1=O	73.5*	13.4	0.3	0.9
CCOC(=O)CNC(=O)C(Cc1ccccc1)NS(=O)(=O)c1cccs1 (stereo not given)	33.9	38.5	0.7	0.6
CCOc1ccc(NS(=O)(=O)c2ccc(NC(=S)NC(=O)CC(C)C)cc2)cc1	89.7*	99.4*	0.1	0
SMILES	CYP2C19 inh	CYP2C9 inh	CYP2C19 act	CYP2C9 act
O=C(NC1CCCC1)c1sc(=S)n2c1[nH]c(=O)c1ccccc12	28.1	93.0*	0.7	0.1
CC1CCC2(CC1)N=C(N)Nc1nc3ccccc3n12 (stereo not given)	0.3	8.4	1	0.9
COc1ccc(S(=O)(=O)N(CCc2ccccc2)CC(=O)O)cc1	52.9*	64.7*	0.5	0.4
Cc1ccc(-n2ncc3c(=O)n(CC(=O)NCc4ccco4)cnc32)cc1C	-4.0	-4.2	1	1
CCOc1cccc(C(=O)Nc2ccc3oc(Cc4ccc(Cl)cc4)nc3c2)c1	46.7	58.2*	0.5	0.4
Cc1cc(C)cc(NS(=O)(=O)c2ccc3c(c2)c(=O)n(C)c(=O)n3C)c1	-2.3	32.4	1	0.7
COc1cccc(CC2CC(=O)N(CCc3ccc4c(c3)OCO4)C2=O)c1 (stereo not given)	96.4*	46.7	0	0.5
CCOC(=O)c1cnc2cc(C)nn2c1-c1ccccc1	2.1	10.6	1	0.9
O=C(NCCc1nc2ccccc2[nH]1)c1ccc(F)cc1	88.3*	51.2*	0.1	0.5
O=C(NCCC1=CCCCC1)c1cnsn1	64.7*	38.3	0.4	0.6
Cc1cc2nc(-c3ccco3)cc(C(F)(F)F)n2n1	12.1	0.6	0.9	1
CC1CCCCN1C(=O)c1cnn2c(C(F)(F)F)cc(-c3ccco3)nc12 (stereo not given)	44.1	22.5	0.6	0.8
O=c1[nH]c2ccccc2c(=O)n1Cc1ccccc1	37.2	-3.6	0.6	1
CC1CC(C)CN(CCCNC(=O)c2ccc3c(c2)NC(=O)C(N2CCCCC2)S3)C1 (stereo not given)	-5.5	1.6	1.1	1
CC(C)NC(=O)c1onc(CSc2ccc(F)c(F)c2)c1C(=O)O	22.8	76.2*	0.8	0.2
Cc1ccc(S(=O)(=O)N2CCCC2C(=O)Nc2cc(C)on2)cc1 (stereo not given)	1.5	-38.7	1	1.4
O=C(Nc1cccc(C(F)(F)F)c1)N(Cc1ccc(Cl)cc1)CC(O)C(F)(F)F (stereo not given)	47.7	37.2	0.5	0.6
COC(=O)C1=C(C(=O)OC)SC2(S1)C(C(=O)OC)=C(C(=O)OC)SC1=C2c2cccc(C)c2NC1(C)C	85.4*	87.8*	0.1	0.1
COc1ccc2cc3c(N)nn(C(=O)Cc4ccccc4OC)c3nc2c1	78.0*	74.8*	0.2	0.3
COC(=O)c1ccc2ccn(CC(=O)NC3CCCCC3)c2c1	25.5	44.2	0.7	0.6
c1ccc(-c2n[nH]c(-c3ccccn3)n2)cc1	-3.8	5.3	1	0.9
Cc1ccc(C(C(=O)NCc2ccco2)N(C(=O)CNC(=O)c2cccs2)c2c(C)cc(C)cc2C)cc1 (stereo not given)	4.6	19.7	1	0.8
CCOc1ccc2cc(C#N)c(SCC(=O)N3CCC(C)CC3)nc2c1	22.4	63.3*	0.8	0.4
Cc1cc2nc(N)sc2cc1[N+](=O)[O-]	-3.4	0.8	1	1
CCC(=O)Nc1ccc(N2CCN(C(=O)c3ccccc3C)CC2)cc1	-5.4	9.1	1.1	0.9
NS(=O)(=O)c1ccc(S(=O)(=O)N2CCCC2)cc1	4.7	0.5	1	1
COc1ccc(OC)c(NC(=O)Nc2cccc(Cn3cccn3)c2)c1	74.3*	82.9*	0.3	0.2
COC(=O)c1c(NC(=O)c2ccco2)sc(C(=O)N2CCCC2)c1C	26.3	60.6*	0.7	0.4
O=C(CN(C(=O)c1cc2c(s1)CCC2)C1CCCC1)NCc1cccs1	65.7*	81.9*	0.3	0.2
Cc1ccc(C)c(NC(=O)CCC(=O)OC(C(=O)c2ccccc2)c2ccccc2)c1 (stereo not given)	1.0	2.0	1	1
